GLP1R cytotox – cytotoxicity counter-screen for GLP-1 receptor inverse agonists; Potency, µM (top dose mostly 38.3 µM), usual class: inhibitors; HEK293 cAMP-luciferase reporter cells, luminescence, 24 h; hit rate 0.13% among 410,000; AID 624418;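 also: loss of luciferase light is scored as toxicity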
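Seeding density was 200 cells/uL; after overnight-length (12 h) culture, 23 nL compounds went on for 24 h at 37 °C. Readout used a luciferase detection reagent, luminescence taken after 12 min at room temperature.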
Gal4-VP16 FLuc – Gal4-VP16 reporter inhibition counter-screen. Potency, µM (highest dose often 53.6 µM), hits mostly inhibitors. Drosophila S2 Gal4-VP16 UAS-luciferase, luminescence, 20 h. AID 2546. hit rate 3.5% among 310,000;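 also: Gal4-VP16 expression switched on by copper sulfate through the metallothionein promoter; nearly all actives have a fitted effect of over 50% in size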
RORg inh – ROR gamma (mouse) transcription inhibition; Drosophila S2 Gal4-RORgamma UAS-luciferase reporter, 20 h; Potency, µM (titrated, usually from 53.6 µM), actives largely listed as inhibitors; hit rate 5.4% among 310,000; AID 2551; also: nearly all actives have a fitted effect of over 60% in size
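Luciferase reporter read in Schneider cells carrying Gal4-RORγ (mouse) and UAS-Photinus luciferase; cells given compound 1 h before 700 uM copper sulfate induction, then incubated 20 h at ambient temperature.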
GLP1R ag – agonists of human GLP-1 receptor. P43220. HEK293 GLP-1R CRE-luciferase, luminescence, 4-6 h; cells express a hypersensitive GLP-1R form. Potency, µM (top dose mostly 45.6 µM), most hits filed as activators. hit rate 0.007% among 380,000
Target sequence (P43220 whole entry, looked up): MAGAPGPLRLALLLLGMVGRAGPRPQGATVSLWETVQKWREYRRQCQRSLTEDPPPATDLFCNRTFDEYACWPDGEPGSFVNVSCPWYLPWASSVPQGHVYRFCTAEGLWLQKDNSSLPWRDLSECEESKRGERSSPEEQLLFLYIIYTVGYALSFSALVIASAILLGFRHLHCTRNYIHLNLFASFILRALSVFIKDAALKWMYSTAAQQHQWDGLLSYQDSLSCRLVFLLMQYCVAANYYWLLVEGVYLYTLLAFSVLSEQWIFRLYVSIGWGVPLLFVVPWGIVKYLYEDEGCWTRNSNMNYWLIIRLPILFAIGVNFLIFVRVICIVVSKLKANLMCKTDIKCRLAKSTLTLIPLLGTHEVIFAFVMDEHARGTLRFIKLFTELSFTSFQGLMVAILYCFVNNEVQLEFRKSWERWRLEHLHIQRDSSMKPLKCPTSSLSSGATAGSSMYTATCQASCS
GLP-1R inv ag – GLP-1 receptor (human) inverse agonism. P43220. HEK293 GLP-1R CRE-luciferase, luminescence, 24 h; GLP-1R form is constitutively active. Potency, µM (highest dose often 38.3 µM), hits mostly inhibitors. AID 624417. hit rate 1.6% among 410,000; also: nearly all actives have a fitted effect of over 55% in size
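GLP-1R inverse agonism mode: basal reporter luminescence in engineered HEK293 cells measured after one day of compound exposure at 37 deg C, with a 12 min room-temperature detection step.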
A number is an active result; i = inactive; ? = inconclusive; nt = no result shown; [ ] = another dose, or the depositor's remark. In the library only some 5.9% were active in any assay of this set; here they are far more common. Calls follow the shape of the dose curve; as a rule, active = well fitted curve in the direction sought with a large enough effect; inconclusive = small, poorly fitted or top-dose-only effect, or another doubt; inactive = no such curve, though single readings can be large; an effect the other way counts as inactive or inconclusive.

SMILES	GLP1R cytotox	Gal4-VP16 FLuc	RORg inh	GLP1R ag	GLP-1R inv ag
CCOc1ccc2[nH]c3ncccc3c(=O)c2c1	i	i	i	i	i
C=C1SC(Nc2c(C)cccc2C)=NC12CCCCC2	i	2.2µM	4µM	i	?
O=C(O)C1Cc2c([nH]c3ccccc23)C(c2coc3ccccc3c2=O)N1 (stereo unspecified)	nt	i	i	nt	nt
COc1ccc(C(=O)c2ccc(Cl)cc2)c2ccccc12	i	i	i	i	10µM
O=C(Nc1nc2c(Cl)cccc2s1)C1CC1	i	i	i	i	i
O=C(O)c1ccccc1C(=O)Nc1ccc(Nc2ccc([N+](=O)[O-])cc2[N+](=O)[O-])cc1	i	i	i	i	i
O=C(Cn1cc(S(=O)(=O)N2CCCC2)c(S(=O)(=O)N2CCCC2)c1)Nc1cccc(F)c1	i	nt	nt	nt	i
COc1ccccc1/C=C/C=N/n1c(-c2ccccn2)n[nH]c1=S	i	i	?	i	i
Nc1sc(-c2ccccc2)cc1-c1n[nH]c(=S)n1C1CCCCC1	?	?	2.2µM	i	?
C/C(=N\NC(=S)NCc1ccccc1)c1ccco1	?	7.1µM	1.8µM	i	?
Cc1cccc(/C=C2\CCC(=C3SCCCS3)C2=O)c1	i	3.5µM	0.28µM	i	?
CN(C)S(=O)(=O)Oc1ccsc1C(=O)Nc1ccc(Cl)c(Cl)c1	i	i	i	i	10µM
COc1ccc(/C=C/C(=O)NC(=S)NNC(=O)[C@H]2C[C@@H]2c2ccccc2)cc1OC	i	i	i	i	i
Cc1ccccc1-c1ccc2ncnc(NCc3cccs3)c2c1	nt	i	i	nt	nt
Cc1c(C(c2ccccc2)c2c(C)n(C)n(-c3ccccc3)c2=O)c(=O)n(-c2ccccc2)n1C	i	i	i	i	i
C=CCSc1nc2sc3c(c2c(=O)n1CC)CCc1ccccc1-3	i	?	10µM	i	i
COc1cc(N(C)C)ccc1C=c1c2ccccc2n2c1cc(-c1ccccc1)[n+]2C	13µM	nt	nt	i	8.9µM
Cc1cc(C)c(S(=O)(=O)c2ccccc2)c(OC(=O)c2c(Cl)cc(Cl)cc2Cl)n1	?	i	i	i	7.94µM
O=C(NNS(=O)(=O)c1ccc2ccccc2c1)c1cc(-c2ccccn2)nc2ccccc12	i	7.9µM	i	i	i
Cc1ccc(NC(=S)N(CCN(C)C)Cc2cccs2)c(C)c1	i	i	?	i	?
CCOCCCNC(=O)C(=O)Nc1c2c(nn1-c1ccccc1)CSC2	i	nt	nt	nt	i
COc1ccc(CCNC(=O)c2nn(-c3ccc(C)cc3)c(=O)c3c2c2ccccc2n3C)cc1OC	i	nt	nt	nt	i
C=CCC1(O)CCOc2ccccc21 (stereo unspecified)	nt	i	i	nt	nt
NC(=S)N/N=C/c1cc([N+](=O)[O-])ccc1OCCOc1ccccc1	i	i	i	i	i
COc1ccc(OCCSc2nnc(CCNC(=O)c3ccc(Cl)c(Cl)c3)n2C)cc1	i	i	?	i	10µM
SMILES	GLP1R cytotox	Gal4-VP16 FLuc	RORg inh	GLP1R ag	GLP-1R inv ag
CCC(=O)NC(c1ccc(OC)cc1)c1cc(Cl)c2cccnc2c1O (stereo unspecified)	?	i	i	i	?
COc1ccc(CNC(=S)NC2CCCC2)cc1	?	7.94µM	8.91µM	i	?
Nc1cccc2c1C(=O)N(C(=O)/C=C/c1cccc(Br)c1)C2=O	i	?	?	i	i
CN1CC(c2ccccc2)Oc2ccccc2C1=S (stereo unspecified)	i	nt	nt	i	i
COc1ccc(-n2c(SCC(=O)Nc3cccc4ccccc34)nc(O)cc2=O)cc1	i	i	35.5µM	i	i
Cc1ccc(/C=N/NC(=O)c2nnn(-c3nonc3N)c2CSc2ccccc2)s1	i	5µM	4µM	i	i
CCOc1ccc(/C=C/c2nc(C#N)c(NC(C)CC)o2)cc1 (stereo unspecified)	i	nt	nt	nt	i
CCOc1ccc(CNC(=O)c2cnc(SC)nc2C)cc1	i	nt	nt	nt	i
COc1cccc(NC(=O)C(OC(=O)c2ccc([N+](=O)[O-])o2)c2ccccc2)c1 (stereo unspecified)	i	i	14.1µM	i	i
Cc1ccc(NC(=O)CC2SC3=NCCN3C2=O)cc1 (stereo unspecified)	i	11.2µM	?	i	i
COC(=O)C(Cc1ccccc1)NC(=S)NC(=O)c1ccccc1 (stereo unspecified)	i	?	3.2µM	i	?
Fc1ccc(CNC(=S)Nc2ccc(Cl)cc2Cl)cc1	i	5.6µM	4µM	i	?
CCOc1ccc(C(=O)Nc2ncn[nH]2)cc1	i	i	i	i	i
S=C1NC2=C(CCCC2=C2SCCCS2)C(c2ccccc2)N1 (stereo unspecified)	i	7.9µM	?	i	?
S=C(NCc1ccncc1)Nc1ccc(Cl)cc1Cl	i	i	i	i	i
CCN1CNC(=S)N(CCc2ccccc2)C1	i	12.6µM	8.91µM	i	i
NC(=S)N/N=C/c1ccc(C23CC4CC(CC(C4)C2)C3)cc1	?	2.8µM	0.45µM	i	?
Nc1c(C(=O)N2CCOCC2)sc2nc3c(cc12)CCCC3	i	?	10µM	i	?
CC1(C)C(=O)CC[C@@]2(C)C1CC(O)[C@@]1(C)C3=CC(=O)OC(c4ccoc4)[C@]3(C)CCC21 (stereo partly specified)	nt	i	i	nt	nt
S=c1[nH]c(-c2ccccc2)cn1-c1ccccc1	i	10µM	10µM	i	i
CCOC(=O)C1=C(C)NC(C)=C(C(=O)OCC)C1c1ccccc1C=CC(=O)OC(C)(C)C	nt	?	i[10 µM]	i	nt
CCN(CC)S(=O)(=O)c1ccc(-c2csc(C)n2)s1	i	i	i	i	?
Cc1ccc(-n2nc(C)c3c(C)cc(=O)n(CC(=O)NCc4ccc(OC(C)C)cc4)c32)cc1	i	nt	nt	nt	i
Oc1c(Br)cc(Br)cc1CNc1cccc2cccnc12	i	8.9µM	14µM	i	?
O=C(Nc1cccc2cccnc12)c1ccc(Br)o1	i	i[0.365 µM]	?	i	i
Cc1cccc(-n2c(-c3csc(C)c3C)n[nH]c2=S)c1	i	11µM	2.5µM	i	i
O=C(Cc1ccc(Cl)cc1)Oc1cccc2cccnc12	2.5µM	4µM	1.4µM	i	i
O=C(C1COc2ccccc2O1)N1CCN(c2nc3c(F)cccc3s2)CC1 (stereo unspecified)	i	nt	nt	nt	?
CCOCCn1ccc2c(OCC(=O)Nc3cc(C(F)(F)F)ccc3Cl)cccc2c1=O	i	nt	nt	nt	i
COc1ccc(-c2ccc3c(n2)CCCN3C[C@H](O)CN2CCCc3nc(-c4ccc(Br)cc4)ccc32)cc1	nt	i[10 µM]	i[10 µM]	nt	nt

Screening data (PubChem BioAssay)
